Only some compounds are listed: those with a hit (about 12% of all), similar ones and a draw of the others.
HP1b binding inh = inhibitors of HP1-beta chromodomain binding to methylated histone tails; P83916; hit rate 0.56% among 390,000; Potency, µM (top dose mostly 114 µM), for inactives: top-dose activity change, negative = inhibition, hits mostly inhibitors; AlphaScreen HP1-beta / biotin-H3K9me3 peptide binding; note: nearly all actives have a fitted effect of over 70% in size
Target sequence (P83916 whole entry, looked up): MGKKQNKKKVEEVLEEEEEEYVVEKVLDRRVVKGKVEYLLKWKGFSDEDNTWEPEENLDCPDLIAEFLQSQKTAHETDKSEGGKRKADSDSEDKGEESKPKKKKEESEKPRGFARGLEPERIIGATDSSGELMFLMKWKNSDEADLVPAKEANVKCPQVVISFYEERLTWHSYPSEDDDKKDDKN
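Compound inhibition of the preformed complex between 50 nM HP1-beta and 50 nM biotinylated H3K9me3 peptide was read by AlphaScreen. Buffer was PBS pH 7.4 with 0.01% Tween-20. Incubations ran 30 min at room temperature, with 10 ug/mL donor/acceptor beads.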
JMJD2A Tudor inh = inhibitors of human JMJD2A Tudor domain; AlphaScreen JMJD2A-Tudor / H3K4me3 peptide binding; Potency, µM (doses to about 114 µM), without a hit: top-dose activity change, negative = inhibition, usual class: inhibitors; hit rate 4.4% among 390,000; AID 504339; note: % is set by controls: 0 for no effect and ±100 for the full control effect; nearly all actives have a fitted effect of over 50% in size
G9a block = blocks human histone lysine methyltransferase G9a | Q96KQ7 | G9a H3K9 monomethylation, AlphaScreen, 2 h | Potency, µM (top dose mostly 102 µM), for the others: at the top dose activity, negative = inhibition, most hits filed as inhibitors | hit rate 8.8% among 350,000 | AID 504332; note: % is set by controls: 0 for no effect and ±100 for the full control effect; nearly all actives have a fitted effect of over 75% in size
Target sequence (Q96KQ7 913-1193 limits assumed): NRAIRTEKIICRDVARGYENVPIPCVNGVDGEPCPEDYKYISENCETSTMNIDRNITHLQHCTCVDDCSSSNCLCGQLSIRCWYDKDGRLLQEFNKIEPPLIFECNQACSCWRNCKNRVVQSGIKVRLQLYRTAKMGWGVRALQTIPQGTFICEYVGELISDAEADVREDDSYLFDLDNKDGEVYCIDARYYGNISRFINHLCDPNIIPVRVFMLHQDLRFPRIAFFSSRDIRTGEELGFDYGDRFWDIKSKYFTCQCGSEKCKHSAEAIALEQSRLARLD
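Readings reflect AlphaScreen signal from monomethyl-H3K9 antibody detection. HMT at 20 nM; substrate b-H3K9 500 nM; cofactor SAM 20 uM; 2 h RT reaction; compounds tested as titrations in qHTS with 15 min preincubation.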
Sfp inh = blocks B. subtilis Sfp PPTase activity. Q9F4F7. Biochemical Sfp PPTase activity, qHTS. Potency, µM, without a hit: largest response in the series, negative = inhibition, actives largely listed as inhibitors. hit rate 3.5% among 310,000;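 note: the enzyme is Sfp with the accession as filed and its product quenches rhodamine fluorescence; 0% = enzyme reaction without inhibitor and -100% = no enzyme wells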
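Sfp 15 nM + cpd, 15 min RT; start w/ rhodamine-CoA 5 uM, BHQ-2-YbbR 12.5 uM (final); 50 mM Hepes pH 7.6, 10 mM MgCl2, 0.01% NP-40, 0.01% BSA; read 525/598 nm at 0 and 30 min.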
BAZ2B inh = inhibitors of human BAZ2B bromodomain; Q9UIF8; AlphaScreen BAZ2B-H3K14Ac peptide displacement; Potency, µM (top dose mostly 114 µM), without a hit: top-dose activity change, negative = inhibition, hits mostly inhibitors; hit rate 4.4% among 360,000; AID 504333; note: % is set by controls: 0 for no effect and ±100 for the full control effect; nearly all actives have a fitted effect of over 60% in size
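Inhibition is scored as reduced AlphaScreen emission. The BAZ2B/b-H3(5-23)K14Ac complex (50 nM each) in PBS pH 7.4, 0.01% Tween-20 meets compound (up to 110 uM) for 30 min at RT before bead addition.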
Starred values were filed as active, the others as inactive; ? = inconclusive; / = no result shown; [ ] = remark or other dose. Calls come from the whole dose curve; as a rule, active = well fitted curve in the direction sought with a large enough effect; inconclusive = small, poorly fitted or top-dose-only effect, or another doubt; inactive = no such curve, though single readings can be large; an effect the other way counts as inactive or inconclusive. Potency is the fitted concentration of half-maximal effect.

SMILES | HP1b binding inh | JMJD2A Tudor inh | G9a block | Sfp inh | BAZ2B inh
CSCC[C@H](NC(=O)COc1ccc(Cl)cc1)C(=O)N1CCC2(CC1)NCCc1[nH]cnc12 | 9% | ? | 26%[59 µM] | 15% | -23%
CCOc1ccc(S(=O)(=O)Nc2ccccc2SC)c2cccnc12 | 32% | -19% | -4%[12.7 µM] | -1% | -10%
O=C1Cc2ccccc2C(=O)N1c1ccc(F)cc1Cl | 20% | -23% | 50µM* | -4% | -12%
CCCNC(=O)NC(=O)CSc1ccc(C)cc1C | 38% | 3% | 13% | 3% | /
CCN(CC)S(=O)(=O)c1ccc(NC(=S)Nc2ccccc2)cc1 | 34% | -5% | 26%[0.501 µM] | -5% | -11%
CCOC(=O)c1[nH]cnc1C(=O)Nc1ccc(C)cc1 | 37% | -16% | ? | 15% | -32%
O=C(Cc1cccs1)N1CCC(c2nc3c(nnn3Cc3ccccc3)c(=O)[nH]2)CC1 | 14% | -11% | / | 2% | ?
Cc1ccc(-c2nc(Nc3cccc(C)c3)sc2CC(=O)O)cc1 | -9% | ? | / | 20µM* | -16%
CN1Cc2c(N3CCOCC3)nc3sc(C(=O)c4ccccc4)c(N)c3c2CC1(C)C | -11% | 45µM* | 50µM* | -10% | ?
COc1ccc(NC(=O)CSc2nc3ccc(OC)cc3[nH]2)cc1 | 32% | -8% | 9%[12.7 µM] | -2% | -12%
O=C(NC1CCCCCC1)c1ccc(S(=O)(=O)NCc2ccco2)cc1 | 5% | 0% | -4%[59 µM] | 2% | 10%
COc1ccc(C2CC(=O)Oc3c(C(CCN4CCCCC4)c4ccc(N(C)C)cc4)c(OC)cc(OC)c32)cc1 (centres undefined) | ? | 16µM* | -105%[59 µM] | -10% | 22µM*
O=C(O)c1cccc(-c2ccc(/C=N/Nc3ccc([N+](=O)[O-])cc3)o2)c1 | -21% | -27% | / | 0% | 45µM*
S=c1[nH]nc(-c2cccs2)n1/N=C/c1cn(-c2ccccc2)nc1-c1ccccc1 | ? | ? | 12%[59 µM] | -1% | ?
CC(C)n1c(SCC(=O)Nc2nncs2)nnc1-c1ccco1 | -12% | 56µM* | / | 20µM* | 50µM*
O=[N+]([O-])c1cc(C=Nc2ccc3ccccc3c2)ccc1Br | 50µM* | 50µM* | 10µM* | -7% | 28µM*
CN(C)CCNC(=O)/C(=N\O)c1ccccn1 | 20% | -9% | 50µM* | ? | ?
CCn1c(-c2cc3ccccc3cc2O)n[nH]c1=S | 11% | ? | ? | -1% | -34%
Cc1nc2scc(-c3ccco3)c2c(=O)n1/N=C/N(C)C | 23% | -23% | -39%[12.7 µM] | 13µM* | -1%
O=C(/C=C/Nc1ccc([N+](=O)[O-])cc1Br)c1cccc2ccccc12 | 3% | -28% | -9%[59 µM] | 9% | -8%
CCOc1ccccc1-c1nc(-c2ccncc2)no1 | 41% | -1% | 17%[59 µM] | 7% | ?
CCN(CC)c1ccc(NC(=O)CSc2nc3nc(C)cc(C)c3c(=O)[nH]2)cc1 | ? | 45µM* | 40µM* | / | 45µM*
Cc1csc(=Nc2cccnc2)n1Cc1ccco1 | -10% | -19% | -38% | -10% | 45µM*
CCOC(=O)C(Sc1nnc(-c2ccncc2)o1)C(C)=O (centres undefined) | 10% | ? | 7.9µM* | -1% | 3%
S=c1[nH]ccn1Cc1ccccc1 | -31% | 14µM* | 6.3µM* | -26% | -15%
SMILES | HP1b binding inh | JMJD2A Tudor inh | G9a block | Sfp inh | BAZ2B inh
O=c1nccc(N/N=C/c2ccccc2O)[nH]1 | 25%[57 µM] | ? | 40% | 10% | 50µM*
C[C@H](C(=O)OCO/N=[N+](\[O-])N1CCCC1)c1cccc2ccccc12 | 5% | -28% | / | 56µM* | /
Cc1ccc(NC(=O)CNS(=O)(=O)c2cccs2)cc1F | 24% | -10% | 79µM* | 9% | -36%
N/C(=N\OC(=O)CCCc1ccccc1)c1cccnc1 | 39% | -4% | -9%[59 µM] | 17% | 6%
Cn1c(-c2ccccc2)cnc1NCc1ccc(F)cc1 | ? | 35µM* | / | -32% | ?
O=C(NCCCN1CCCCC1)c1sc2ncccc2c1-n1cccc1 | 4%[57 µM] | -23% | -2%[59 µM] | / | -13%
CCOc1ccc(CCn2c(-c3ccco3)nc3ccccc3c2=O)cc1OCC | 6% | -23% | ? | 56µM* | ?
COc1cccc(-c2nc3ccc(C(=O)N4CCCC(O)C4)cc3o2)c1 (centres undefined) | 10% | -7% | 4%[12.7 µM] | 1% | -17%
CCN(CC)CCN(C(=O)c1ccc(S(=O)(=O)N2CCCC2)cc1)c1nc2cc(C)cc(C)c2s1 | 4% | -34% | ? | -15% | -28%
CCCC(=O)NC(c1ccccc1)c1ccc2cccnc2c1O (centres undefined) | 51% | 45µM* | 7% | 11% | 25µM*
Cc1[nH]c2ccc(C(=O)N3CCCC3)cc2c1C | 29% | -10% | -36% | 2% | -20%[57.1 µM]
CCNc1nnc(SCC(=O)NC2CCCCCC2)s1 | -1% | -8% | 3.5µM* | / | 9%
CCCCN1C(=O)C(NC(C)=O)c2ccccc21 (centres undefined) | 29% | -17% | 22µM* | ? | -5%
Cc1ccc(-c2nc(SCC(N)=O)c(C#N)c3c2CCCC3)cc1 | 27% | 3% | -43% | 1% | -14%
C=C1C[C@]23C[C@@]1(O)CC[C@H]2[C@@]12C=C[C@H](O)C(C)(C(=O)O1)[C@H]2[C@@H]3CC(=O)O | / | / | / | -1% | /
NC(=S)Nc1ccc(F)c(F)c1F | 60% | -3% | -5% | 17% | -23%
O=c1cc(CO)oc(C(Nc2ccccn2)c2ccc(F)cc2)c1O (centres undefined) | ? | 40µM* | -120%[12.7 µM] | 10µM* | -27%
COC(=O)[C@@]1(Cc2ccc(F)cc2)[C@H]2c3cc(C(=O)N4CCCC4)n(Cc4cc(C)n(C)n4)c3C[C@H]2CN1C(=O)c1ccccc1 | / | / | / | -2% | /
COc1ccc(C2CC(c3ccc(F)cc3)=NN2c2ccccc2)cc1OC (centres undefined) | 4% | 8% | ? | -7% | -20%
CS(=O)(=O)N(Cc1ccco1)CC(O)Cn1c2ccccc2c2ccccc21 (centres undefined) | -18% | ? | 14µM* | 7% | ?
COCCOC(=O)C1=C(C)NC2=C(C(=O)CCC2)C1c1cc2c(cc1Br)OCO2 (centres undefined) | 30% | -11% | -10% | 7% | -1%
CC1CCCCC1NC(=O)C(=O)NCC1CCCO1 (centres undefined) | 6% | -5% | 1%[59 µM] | 13% | -2%
Cc1ccc(C(=O)Nc2ccc(S(=O)(=O)N(Cc3ccccc3)c3ccccc3)cc2)cc1 | 34% | -16% | -1%[59 µM] | / | -7%
